Results: PubChem BioAssay AID1159580 (chemical genetic matrix, 2015)
Out of some 5,500 compounds screened, about 2,000 (36%) were called active. About 18% were inconclusive and are not listed. No stated cut-off is given here; in the data, active means normalized growth mostly below about 0.91 (no sharp cut-off); inconclusive means no clear call, values can overlap the other calls; inactive means mostly above about 0.92. The list shows a part of the results.

Assay: chemical genetic growth profiling, strain panel (AID 1159580);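 further: tested at 20 µM; growth read once vehicle control cultures reached saturation at 30 °C; 1 = growth at the plate median or of vehicle wells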
Conditions: growth OD

Measured: normalized growth

CC(C)c1nc(N(C)S(C)(=O)=O)nc(-c2ccc(F)cc2)c1/C=C/[C@@H](O)C[C@@H](O)CC(=O)O
active: S. cerevisiae deletion strains, locus YLL041C, strain sdh2, stronger effect = lower value 0.9 | S. cerevisiae deletion strains, locus YLR113W, strain HOG1, stronger effect = lower value 0.232 | S. cerevisiae deletion strains, locus YNL183C, strain NPR1, stronger effect = lower value 0.0704 | S. cerevisiae deletion strains, locus YOR231W, strain MKK1, stronger effect = lower value 0.124 | S. cerevisiae deletion strains, locus YPL256C, strain CLN2, stronger effect = lower value 0.162
inactive: S. cerevisiae deletion strains, locus YJR075W, strain HOC1, stronger effect = lower value 0.996 | S. cerevisiae deletion strains, locus YKL009W, strain mrt4, stronger effect = lower value 1.01 | S. cerevisiae deletion strains, locus YKL068W, stronger effect = lower value 1.03 | S. cerevisiae deletion strains, locus YKL085W, strain MDH1 (second series), stronger effect = lower value 0.992 | S. cerevisiae deletion strains, locus YKL085W, strain MDH1, stronger effect = lower value 0.992 | S. cerevisiae deletion strains, locus YKL160W, strain elf1, stronger effect = lower value 0.994 | S. cerevisiae deletion strains, locus YKL190W, strain CNB1, stronger effect = lower value 1.01 | S. cerevisiae deletion strains, locus YKR001C, strain vps1, stronger effect = lower value 1.03 | S. cerevisiae deletion strains, locus YKR026C, strain gcn3, stronger effect = lower value 1.02 | S. cerevisiae deletion strains, locus YKR091W, strain srl3, stronger effect = lower value 1.01 | S. cerevisiae deletion strains, locus YLL001W, strain dnm1, stronger effect = lower value 1.03 | S. cerevisiae deletion strains, locus YLL026W, stronger effect = lower value 1.01 | S. cerevisiae deletion strains, locus YLR027C, strain aat2, stronger effect = lower value 1.01 | S. cerevisiae deletion strains, locus YLR039C, strain RIC1, stronger effect = lower value 1.31 | S. cerevisiae deletion strains, locus YLR058C, strain SHM2, stronger effect = lower value 1 | S. cerevisiae deletion strains, locus YLR102C, strain apc9, stronger effect = lower value 1.02 | S. cerevisiae deletion strains, locus YLR221C, strain rsa3, stronger effect = lower value 1.06 | S. cerevisiae deletion strains, locus YLR258W, strain gsy2, stronger effect = lower value 1.01 | S. cerevisiae deletion strains, locus YLR262C, strain YPT6 (second series), stronger effect = lower value 1.1 | S. cerevisiae deletion strains, locus YLR262C, strain YPT6, stronger effect = lower value 1.26 | S. cerevisiae deletion strains, locus YLR268W, strain sec22, stronger effect = lower value 0.994 | S. cerevisiae deletion strains, locus YLR320W, strain mms22, stronger effect = lower value 1.01 | S. cerevisiae deletion strains, locus YLR330W, strain CHS5, stronger effect = lower value 0.999 | S. cerevisiae deletion strains, locus YLR342W, strain FKS1 (second series), stronger effect = lower value 1.03 | S. cerevisiae deletion strains, locus YLR342W, strain FKS1, stronger effect = lower value 1.03 | S. cerevisiae deletion strains, locus YLR357W, strain rsc2, stronger effect = lower value 0.994 | S. cerevisiae deletion strains, locus YLR370C, strain arc18, stronger effect = lower value 1.03 | S. cerevisiae deletion strains, locus YLR371W, strain rom2, stronger effect = lower value 1.01 | S. cerevisiae deletion strains, locus YLR384C, strain iki3, stronger effect = lower value 1 | S. cerevisiae deletion strains, locus YLR418C, strain cdc73, stronger effect = lower value 1 | S. cerevisiae deletion strains, locus YML016C, strain PPZ1, stronger effect = lower value 0.999 | S. cerevisiae deletion strains, locus YML032C, strain rad52, stronger effect = lower value 1.01 | S. cerevisiae deletion strains, locus YML120C, strain ndi1, stronger effect = lower value 1.02 | S. cerevisiae deletion strains, locus YML124C, strain tub3, stronger effect = lower value 0.997 | S. cerevisiae deletion strains, locus YMR058W, strain fet3, stronger effect = lower value 1.02 | S. cerevisiae deletion strains, locus YMR078C, strain ctf18, stronger effect = lower value 1.01 | S. cerevisiae deletion strains, locus YMR125W, strain sto1, stronger effect = lower value 1.02 | S. cerevisiae deletion strains, locus YMR129W, stronger effect = lower value 1.04 | S. cerevisiae deletion strains, locus YMR205C, strain PFK2, stronger effect = lower value 1.02 | S. cerevisiae deletion strains, locus YMR223W, strain ubp8, stronger effect = lower value 1.01 | S. cerevisiae deletion strains, locus YMR231W, strain pep5, stronger effect = lower value 0.958 | S. cerevisiae deletion strains, locus YMR263W, strain SAP30, stronger effect = lower value 0.994 | S. cerevisiae deletion strains, locus YMR307W, strain GAS1, stronger effect = lower value 1.01 | S. cerevisiae deletion strains, locus YNL067W, strain RPL9B, stronger effect = lower value 0.989 | S. cerevisiae deletion strains, locus YNL071W, strain lat1, stronger effect = lower value 1.01 | S. cerevisiae deletion strains, locus YNL128W, strain TEP1, stronger effect = lower value 0.988 | S. cerevisiae deletion strains, locus YNL153C, strain GIM3, stronger effect = lower value 0.989 | S. cerevisiae deletion strains, locus YNL209W, strain ssb2, stronger effect = lower value 1.02 | S. cerevisiae deletion strains, locus YNL233W, strain BNI4, stronger effect = lower value 0.988 | S. cerevisiae deletion strains, locus YNL248C, strain rpa49, stronger effect = lower value 1.02 | S. cerevisiae deletion strains, locus YNL250W, strain rad50, stronger effect = lower value 0.982 | S. cerevisiae deletion strains, locus YNL271C, strain bni1, stronger effect = lower value 0.976 | S. cerevisiae deletion strains, locus YNL298W, strain CLA4, stronger effect = lower value 1.02 | S. cerevisiae deletion strains, locus YNL307C, strain MCK1, stronger effect = lower value 1.02 | S. cerevisiae deletion strains, locus YNL322C, strain KRE1 (second series), stronger effect = lower value 1.03 | S. cerevisiae deletion strains, locus YNL322C, strain KRE1, stronger effect = lower value 1 | S. cerevisiae deletion strains, locus YNR049C, strain mso1, stronger effect = lower value 1.02 | S. cerevisiae deletion strains, locus YNR052C, strain pop2, stronger effect = lower value 0.929 | S. cerevisiae deletion strains, locus YOL006C, strain TOP1, stronger effect = lower value 1.01 | S. cerevisiae deletion strains, locus YOL012C, strain htz1 0.882 | S. cerevisiae deletion strains, locus YOL147C, strain pex11, stronger effect = lower value 1.01 | S. cerevisiae deletion strains, locus YOR001W, strain rrp6, stronger effect = lower value 1.01 | S. cerevisiae deletion strains, locus YOR061W, strain CKA2, stronger effect = lower value 0.994 | S. cerevisiae deletion strains, locus YOR069W, strain VPS5, stronger effect = lower value 1.01 | S. cerevisiae deletion strains, locus YOR070C, strain gyp1, stronger effect = lower value 1.01 | S. cerevisiae deletion strains, locus YOR080W, strain dia2, stronger effect = lower value 1.01 | S. cerevisiae deletion strains, locus YOR083W, strain WHI5, stronger effect = lower value 0.996 | S. cerevisiae deletion strains, locus YOR106W, strain vam3, stronger effect = lower value 1.02 | S. cerevisiae deletion strains, locus YOR136W, strain idh2, stronger effect = lower value 1 | S. cerevisiae deletion strains, locus YOR144C, strain elg1, stronger effect = lower value 1 | S. cerevisiae deletion strains, locus YOR184W, strain ser1, stronger effect = lower value 0.997 | S. cerevisiae deletion strains, locus YOR265W, strain rbl2, stronger effect = lower value 1.01 | S. cerevisiae deletion strains, locus YOR270C, strain vph1, stronger effect = lower value 0.975 | S. cerevisiae deletion strains, locus YOR290C, strain snf2, stronger effect = lower value 1 | S. cerevisiae deletion strains, locus YOR316C, strain cot1, stronger effect = lower value 1.01 | S. cerevisiae deletion strains, locus YPL051W, strain arl3, stronger effect = lower value 1.02 | S. cerevisiae deletion strains, locus YPL055C, strain LGE1, stronger effect = lower value 0.998 | S. cerevisiae deletion strains, locus YPL078C, strain atp4, stronger effect = lower value 1.02 | S. cerevisiae deletion strains, locus YPL106C, strain sse1, stronger effect = lower value 1.03 | S. cerevisiae deletion strains, locus YPL240C, strain hsp82, stronger effect = lower value 0.992 | S. cerevisiae deletion strains, locus YPL241C, strain CIN2, stronger effect = lower value 1.01 | S. cerevisiae deletion strains, locus YPR119W, strain clb2, stronger effect = lower value 0.998 | S. cerevisiae deletion strains, locus YPR141C, strain kar3, stronger effect = lower value 1.01 | S. cerevisiae deletion strains, locus YPR163C, strain tif3, stronger effect = lower value 1.01 | S. cerevisiae deletion strains, locus YPR167C, strain met16, stronger effect = lower value 1 | S. cerevisiae deletion strains, strain wtn01, stronger effect = lower value 1 | S. cerevisiae strains, strain wild type, stronger effect = lower value 0.994
